Test results: PubChem BioAssay (NCI)
This is part of a sample that, as a whole, favours compounds with a hit. Of some 83,000 tested, about 20% had one in any assay.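 Cell lines were cultured in 96-well plates, exposed to a single compound concentration, and assessed for percent growth 48 hours later.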 Unmarked numbers belong to inactive results. Activity calls are given as the source filed them. Rule for the calls: active = growth percent below 10; inactive = the rest.

Experiments:
Test in all cases: NCI-60 one-dose screen, 48 h (100 = growth as untreated, 0 = no growth, -100 = all killed)
Settings in all cases: 10 µM unless noted
NCI-H23 lung = test system: NCI-H23 lung
NCI-H226 lung = test system: NCI-H226 lung
NCI-H322M lung = test system: NCI-H322M lung
HOP-62 NSCLC = test system: HOP-62 NSCLC
NCI-H460 lung = test system: NCI-H460 lung
HOP-92 NSCLC = test system: HOP-92 NSCLC
NCI-H522 lung = test system: NCI-H522 lung
A549/ATCC NSCLC = test system: A549/ATCC NSCLC
786-0 renal = test system: 786-0 renal
COLO 205 colon = test system: COLO 205 colon
DU-145 prostate = test system: DU-145 prostate
MALME-3M melanoma = test system: MALME-3M melanoma
MDA-MB-231 breast = test system: MDA-MB-231 breast
RXF 393 renal = test system: RXF 393 renal
SF-268 CNS = test system: SF-268 CNS
SF-295 CNS = test system: SF-295 CNS
SF-539 CNS = test system: SF-539 CNS
UACC-257 melanoma = test system: UACC-257 melanoma
M14 melanoma = test system: M14 melanoma

Row | Compound | growth (NCI-H23 lung) | growth (NCI-H226 lung) | growth (NCI-H322M lung) | growth (HOP-62 NSCLC) | growth (NCI-H460 lung) | growth (HOP-92 NSCLC) | growth (NCI-H522 lung) | growth (A549/ATCC NSCLC) | growth (786-0 renal) | growth (COLO 205 colon) | growth (DU-145 prostate) | growth (MALME-3M melanoma) | growth (MDA-MB-231 breast) | growth (RXF 393 renal) | growth (SF-268 CNS) | growth (SF-295 CNS) | growth (SF-539 CNS) | growth (UACC-257 melanoma) | growth (M14 melanoma)
1 | C=C1C(=O)O[C@H]2[C@H]1CC/C(COC(=O)NCCc1ccc(OC)c(OC)c1)=C\CC[C@@]1(C)O[C@@H]21 | 59.2% | 82.6% | 88% | 92.7% | 93.9% | 26.6% | -79.9% (active) | 86.4% | 77.7% | 12.7% | 39.5% | 63.3% | 58% | 34.7% | 80.3% | 95.8% | 47.2% | 62.9% | 65.7%
2 | Cc1cc(N2CCN(C)CC2)nc(NC2CCCC(Nc3ccnc4cc(Cl)ccc34)C2)n1 (centres undefined) | 35.9% | 5.72% (active) | -6.32% (active) | -31.2% (active) | -26.6% (active) | -69.9% (active) | -46.4% (active) | 3% (active) | -60.5% (active) | -76.1% (active) | 16.9% | -82.9% (active) | -76.4% (active) | -62.2% (active) | -2.4% (active) | -71.8% (active) | -84.3% (active) | -73.6% (active) | -86.4% (active)
3 | Cc1cc(N[C@@H]2CCC[C@H](Nc3ccnc4cc(Cl)ccc34)C2)nc(N2CCCCCC2)n1 | -30.3% (active) | -38.9% (active) | -37.8% (active) | -69.7% (active) | -70.9% (active) | -77.7% (active) | -61.5% (active) | -48.9% (active) | -96.1% (active) | -79.3% (active) | -6.21% (active) | -86.4% (active) | -85.8% (active) | -80.6% (active) | -66.2% (active) | -76.1% (active) | -93% (active) | -76.5% (active) | -89.2% (active)
4 | CC/C=C\C[C@H](O)C/C=C1/C(=O)C=C[C@@]1(C)C/C=C\CCCC(=O)OC | 87.2% | 121% | 106% | 104% | 110% | 99.6% | 81.2% | 88.6% | 100% | 113% | 112% | 101% | 104% | 115% | 106% | 107% | 93.6% | 87.1% | 101%
5 | COc1ccc(N=Nc2nccs2)c(O)c1 | 79.3% | 63.6% | 88.4% | 66.3% | 40.4% | 52.8% | 69.2% | 97.2% | 18.9% | 44.2% | 51.3% | 92.1% | 35.8% | 52.7% | 26.4% | 95% | 40.2% | 85.3% | 59.6%
6 | COc1cc(-c2nn(-c3ccc(Br)cc3)cc2C(=O)O)ccc1O | 89.5% | 91.7% | 95.3% | 96.3% | 103% | 94.5% | 67.7% | 105% | 97.6% | 109% | 103% | 110% | 126% | 109% | 87.8% | 101% | 128% | 107% | 102%
7 | FC(F)(F)Oc1ccc2nc3nc4ccc[nH]c4cc3c2c1 | 64.7% | 57.2% | 71.6% | 58.4% | 46.2% | 84.7% | 75.3% | 64.5% | 46.4% | 95.4% | 87.7% | 93% | 74.2% | 76.7% | 82.3% | 98.2% | 84.8% | 103% | 96.2%
8 | COc1cc(-c2nc(C(=O)NCC(=O)NO)nn2-c2ccc(Cl)cc2)cc(OC)c1OC | 97.1% | 91.8% | 118% | 93.6% | 107% | 86.5% | 86.8% | 90.1% | 101% | 103% | 107% | 129% | 101% | 107% | 104% | 107% | 96.7% | 86.8% | 101%
9 | COc1cc2c(cc1OC)C(Sc1ccc(SC)cc1)c1c(nc(N)c(C#N)c1N)O2 (centres undefined) | -56.1% (active) | -65.7% (active) | -86.9% (active) | -46.3% (active) | -79% (active) | -23.7% (active) | -92.6% (active) | -63.5% (active) | -80.7% (active) | -79% (active) | -75.8% (active) | -67% (active) | -67.4% (active) | -75.9% (active) | -36.6% (active) | -56.3% (active) | -95.3% (active) | -51.2% (active) | -80.6% (active)
10 | O=[N+]([O-])c1ccc2c(c1)Cc1cc(F)ccc1-2 | 105% | 99.4% | 95.6% | 106% | 106% | 80.2% | 104% | 88.5% | 95.4% | 107% | 114% | 109% | 112% | 103% | 111% | 96.5% | 109% | 87.1% | 110%
11 | CCN1CCN(c2nc(NCCNc3ccnc4cc(Cl)ccc34)c3ccccc3n2)CC1 | 69% | 27.2% | 42.3% | 24.9% | 1.75% (active) | 32.7% | 18% | 0.344% (active) | 4.75% (active) | -60.6% (active) | 33.9% | -78% (active) | -73% (active) | -39% (active) | 27.2% | -41.9% (active) | -71.2% (active) | 57.9% | -76.6% (active)
12 | OCCN1CCN(c2nc(Nc3ccc(-c4nc5ccccc5[nH]4)cc3)c3cn[nH]c3n2)CC1 | -75.6% (active) | 106% | -89.8% (active) | -93.2% (active) | -85.4% (active) | -83.4% (active) | -85.6% (active) | -91.9% (active) | -88.5% (active) | -81.4% (active) | -87.1% (active) | -74.2% (active) | -77% (active) | -93.6% (active) | -80.9% (active) | -96% (active) | -85.4% (active) | -89% (active) | -78.3% (active)
13 | COc1ccc(C(=O)/C=C/c2cccnc2Nc2cc(OC)c(OC)c(OC)c2)cc1 | 59.2% | 41% | 80.5% | 48% | 5.28% (active) | 49.3% | 14.8% | 23.6% | 39.2% | 38.6% | 31.9% | 80.5% | 49% | 12.9% | 14.9% | 27.4% | 4.67% (active) | 35.8% | 42.7%
14 | c1ccc2[nH]c(-c3ccc(Nc4nc(N5CCCC5)nc5[nH]ncc45)cc3)nc2c1 | -11.3% (active) | 98.9% | 6.53% (active) | -36.6% (active) | -44.3% (active) | -56.4% (active) | -54.7% (active) | -42.4% (active) | -92.4% (active) | -75.9% (active) | -6.9% (active) | -71.5% (active) | -48.5% (active) | -81.5% (active) | -7.79% (active) | -63.3% (active) | -68.1% (active) | -90.5% (active) | -78% (active)
15 | CC(=O)OC[C@H]1O[C@H](OC(C)=O)[C@H](NC(=O)/C=C/CCl)[C@@H](OC(C)=O)[C@@H]1OC(C)=O | 75.4% | 109% | 84.5% | 96.1% | 96.6% | 76.6% | -64% (active) | 87.6% | 68% | 74.9% | 93.2% | 83.2% | 46.3% | 75.2% | 89.3% | 87.5% | 65.6% | 64% | 87.5%
16 | O=[N+]([O-])c1ccccc1/C=N\NC(=S)N/N=C/c1ccccc1[N+](=O)[O-] | 70.1% | 83.1% | 63.7% | 56.5% | 10% | 53.7% | 23.2% | 74.8% | 74.9% | 94.6% | 62.1% | 19% | 83% | 76.3% | 41% | 29.8% | 56.3% | 83.2% | 37.6%
